# Records with an inconclusive call do not appear. Calls of active or inactive are those of the source. The calls were made as follows: active = hit-call score of the fitted dose curve at least 0.9, where 1 is the maximum; inconclusive = response in the unintended direction; inactive = score below 0.9.
# Target: Estrogen receptor (Homo sapiens) (UniProt P03372)
# Assay: CCTE_Deisenroth_AIME_384WELL_LUC_Active: CCTE's 384-well Estrogen Receptor Transactivation Assay with AIME metabolic competence (ERTA luciferase; metabolism positive), Deisenroth Lab (AID 2284030)
# Experimental: CCTE_Deisenroth_AIME_384WELL (AIME metabolism assay) is a cell-based, single-readout assay that uses VM7Luc4E2, a human mammary gland/breast cell line, with measurements taken at 24 hour after chemical dosing in a 384-well plate.CCTE_Deisenroth_AIME_384WELL_LUC_Active is one of four assay components measured or calculated from the CCTE_Deisenroth_AIME_384WELL assay. It is designed to make measurements of luciferase induction, a form of inducible reporter, as detected with bioluminescence signals by luciferase-coupled ATP quantitation technology.CCTE_Deisenroth_AIME_384WELL_LUC_Active is a component of the CCTE_Deisenroth_AIME_384WELL assay that measures the effect of retroftting the VM7Luc ERTA assay with the Alginate Immobolization of Metabolic Enzymes (AIME) metabolism method. AIME is optimized to impart phase I hepatic metabolism using phenobarbital/beta-naphthoflavone induced hepatic S9 from male Sprague Dawley rats. Parent chemicals are incubated for 2 hours in the AIME assay prior to transfer to the VM7Luc ERTA assay plate. […] This endpoint evaluates reporter induction in metabolism positive mode. Using a type of inducible reporter in VM7Luc cells, gain-of-signal activity can be used to understand changes in the reporter gene as they relate to xenobiotic metabolism and the gene ESR1. This assay endpoint, CCTE_Deisenroth_AIME_384WELL_LUC_Active, was analyzed in the positive analysis fitting direction relative to 17beta-estradiol as the positive control in the ERTA assay. To generalize the intended target to other relatable targets, this assay endpoint is annotated to the nuclear receptor intended target family, where the subfamily is steroidal.
# The AIME procedure consists of a preparative "pre-stamping" step using a barium chloride/poly-L-lysine (PLL) solution followed by "stamping" the lid in alginate-hepatic S9 (metabolism positive) or alginate-water (metabolism negative) to form microspheres. Once stamping is completed, the AIME lids are placed in duplicate microplates (metabolism positive or negative) containing chemical solutions and incubated for two hours to facilitate metabolic reactions. The conditioned medium, containing parent chemical or metabolites, is then transferred to the cell-based VM7Luc Estrogen Receptor Transactivation Assay (ERTA) for 24 hours. A typical experimental design tests a 10-point concentration series (0.002 - 200 uM) for 8 compounds (96-well format)1 or 32 compounds (384-well format)2 in single technical replicate. AIME assay controls include trans-stilbene (bioactivated control) and ethylparaben (bioinactivated control). ERTA assay plate controls include 17-beta estradiol (positive control) and DMSO (solvent control). Experiments typically comprise a minimum of four experimental replicates (n=4).
# Sequence of Estrogen receptor (Homo sapiens) (P03372 whole entry, looked up): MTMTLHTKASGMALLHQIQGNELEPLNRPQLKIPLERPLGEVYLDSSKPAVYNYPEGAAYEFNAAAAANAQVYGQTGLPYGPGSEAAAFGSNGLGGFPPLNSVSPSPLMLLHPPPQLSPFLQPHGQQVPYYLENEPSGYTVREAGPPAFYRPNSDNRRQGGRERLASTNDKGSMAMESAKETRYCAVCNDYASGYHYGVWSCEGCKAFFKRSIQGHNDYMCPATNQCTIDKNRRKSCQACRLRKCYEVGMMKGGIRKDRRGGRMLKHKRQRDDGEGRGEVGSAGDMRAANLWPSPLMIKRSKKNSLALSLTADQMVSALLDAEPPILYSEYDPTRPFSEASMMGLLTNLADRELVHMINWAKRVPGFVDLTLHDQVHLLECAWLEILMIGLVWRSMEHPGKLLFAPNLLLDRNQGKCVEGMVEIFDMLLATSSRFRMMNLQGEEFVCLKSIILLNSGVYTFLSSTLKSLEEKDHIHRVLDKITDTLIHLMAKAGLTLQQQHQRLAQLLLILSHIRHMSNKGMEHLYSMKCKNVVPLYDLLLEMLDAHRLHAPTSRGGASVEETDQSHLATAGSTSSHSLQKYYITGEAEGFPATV
Structure (SMILES),outcome,AC50
CSC(=O)c1cccc2nnsc12,inactive,–
N#CSCSc1nc2ccccc2s1,inactive,–
CCCCOC(=O)[C@@H](C)Oc1ccc(Oc2ccc(C(F)(F)F)cn2)cc1,inactive,–
C#CCOC(=O)[C@@H](C)Oc1ccc(Oc2ncc(Cl)cc2F)cc1,inactive,–
COc1c(Cl)ccc(Cl)c1C(=O)O,inactive,–
CCN(CC)C(=O)c1cccc(C)c1,inactive,–
CCOC(=O)COc1cc(-n2ncc(C(F)(F)F)c(C)c2=O)c(F)cc1Cl,inactive,–
O=C(O)c1ccccc1,inactive,–
CCCCOC(=O)C(C)Oc1ccc(Oc2ccc(C(F)(F)F)cn2)cc1 (stereo not drawn),inactive,–
c1ccc2[nH]c(-c3cscn3)nc2c1,–,30.5 µM (active)
O=C(c1ccc(O)cc1O)c1ccc(O)cc1O,–,6.67 µM (active)
CCSC(=O)N(CC(C)C)CC(C)C,inactive,–
O=C(Nc1ccc([N+](=O)[O-])cc1Cl)c1cc(Cl)ccc1O,inactive,–

# Reference: PubChem BioAssay (EPA / NIEHS)
